In the library only some 7% were active in any assay of this set; here they are far more common.
a7 integrin act – qHTS for Activators of Integrin-Mediated Alleviation for Muscular Dystrophy; alpha7betagal myoblasts, beta-gal FDG fluorescence, 48 h; Potency, µM (top dose mostly 38.3 µM), most hits filed as activators; 0.064% of 350,000 active; also: nearly all actives have a fitted effect of over 60% in size
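Alpha7betagal+/- myoblasts (passage 13) were plated 16-24 hr, then exposed to compounds (1:260 dilution of DMSO stock) for 48 hours at 37C. After MPER lysis, β-galactosidase reporter activity was read as FDG fluorescence (ex 480/em 540) after 30 minutes.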
IL-1B inflam inh – qHTS for Inhibitors of Inflammasome Signaling: IL-1-beta AlphaLISA Primary Screen; THP-1 LPS/ATP IL-1B secretion, AlphaLISA, 16 h; active compounds read low; 4.7% of 360,000 active; AID 743279, 2014; activity change, % at 57.5 µM; in the data active = activity change below about -50%; inconclusive = mostly about -30% to -49%
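Secreted IL-1B measured by AlphaLISA bead assay after 16 h compound exposure of THP-1 cells; compounds (final up to 57.5 uM) added 1 h before LPS (250 ng/mL) and ATP (1.25 mM) stimulation; lower signal means less secretion.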
D3 ag – qHTS of D3 Dopamine Receptor Agonist: qHTS; D(3) dopamine receptor (Homo sapiens), P35462; D3R DiscoveRx beta-arrestin cells, luminescence, 90 min; 0.58% of 410,000 active; max activation, %; AID 652048, 2013; in the data active = max activation above about 30%
Target sequence (P35462 whole entry, looked up): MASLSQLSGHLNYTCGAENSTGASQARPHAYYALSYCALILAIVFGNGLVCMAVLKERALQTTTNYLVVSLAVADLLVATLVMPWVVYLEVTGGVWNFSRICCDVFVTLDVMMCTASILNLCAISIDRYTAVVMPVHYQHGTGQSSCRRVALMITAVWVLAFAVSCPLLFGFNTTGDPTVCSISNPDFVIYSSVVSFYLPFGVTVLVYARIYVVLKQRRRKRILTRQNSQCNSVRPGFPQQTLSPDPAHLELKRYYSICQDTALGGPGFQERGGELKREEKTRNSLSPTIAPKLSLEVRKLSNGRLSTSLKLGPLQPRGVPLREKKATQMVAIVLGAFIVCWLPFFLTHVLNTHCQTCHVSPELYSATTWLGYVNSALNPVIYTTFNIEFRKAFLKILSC
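Cells at 1500/well, incubated overnight, then treated with pinned compounds (dopamine as control) for 90 min at 37 degrees C. DiscoveRx reagent added for 30 - 60 minutes at room temperature; luminescence read.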
ATXN viability – Viability Counterscreen for Primary qHTS for Inhibitors of ATXN expression. 0.49% of 400,000 active. Potency, µM (titrated, usually from 56.7 µM), most hits filed as cytotoxic. S2 cells (HEK-293 line with an ATXN2-luciferase reporter) viability, CellTiter-Fluor protease fluorescence, 24 h; also: nearly all actives have a fitted effect of over 40% in size
ATXN2 expr inh – Primary qHTS for Inhibitors of ATXN expression | HEK-293 ATXN2-luciferase reporter, luminescence, 24 h | Potency, µM (series often up to 57 µM), hits mostly inhibitors | 0.72% of 360,000 active | AID 1745845, 2022; also: nearly all actives have a fitted effect of over 55% in size
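qHTS (up to 57 uM final) was run with 24 h compound exposure of reporter cells at 37 °C. Each well was multiplexed: SteadyGlo luminescence measured ATXN2-luciferase expression after a fluorogenic Gly-Phe-AFC viability readout (25 uM final).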
DRD3 antagonist – qHTS of D3 Dopamine Receptor Antagonist: qHTS | D3R cells, DiscoveRx beta-arrestin luminescence, antagonist mode; active compounds read low | max response, negative = inhibition, % | 2.5% of 360,000 active | AID 652054, 2013; in the data active = max response below about -50%; inconclusive = no clear call, values can overlap the other calls
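Cells plated overnight at 1500 cells/well, then exposed to library compounds with dopamine controls for 90 minutes at 37 degrees C. DiscoveRx reagent added for 30–60 minutes at room temperature; luminescence read, quantitative HTS format.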
Numbers stand for hits; n = inactive; u = inconclusive; x = no result shown; [ ] = another dose, or the depositor's remark. Unless noted, calls follow the shape of the dose curve; as a rule, active = well fitted curve in the direction sought with a large enough effect; inconclusive = small, poorly fitted or top-dose-only effect, or another doubt; inactive = no such curve, though single readings can be large; an effect the other way counts as inactive or inconclusive.

SMILES	a7 integrin act	IL-1B inflam inh	D3 ag	ATXN viability	ATXN2 expr inh	DRD3 antagonist
COCCCN1C(=O)C(CC(=O)NCCCN(C)C)CC(C(=O)N2CCOCC2)=C1C (stereo not given)	x	n	95.3	n	n	n
NC(c1csc(NC(=O)Nc2ccccc2)n1)C1CCCCC1 (stereo not given)	x	u	n	n	n	n
CC(C)(C)OC(=O)C[C@H]1C/C=C\C[C@H](CC(=O)N[C@H](CO)Cc2ccccc2)C(=O)N[C@H](Cc2ccccc2)COC1=O	n	-58	n	n	n	n
CCOC(=O)c1cnc(-n2nc(C)cc2C)nc1NC1CCCCC1	u	-100	n	n	n	u
Cc1cc(C)nc(NS(=O)(=O)c2ccc(NC(=S)NC(=O)c3cccnc3)cc2)n1	n	n	n	n	n	u
O=C(Nc1ccc(-c2nc3ncccc3o2)cc1)c1ccc(Br)o1	n	-55.4	n	n	n	n
C/C(=N\NC(=O)c1ccc(Cn2cc(Br)cn2)o1)c1cccc(NC(=O)C(C)C)c1	n	n	n	n	n	n
CCc1nc2c(OCCOc3ccccc3)cccn2c1N(C)C(=O)c1ccc(C)cc1	x	n	n	u	n	n
O=C(Cc1ccc(-n2c(=O)[nH]c3ccsc3c2=O)cc1)N1CCN(c2ccc(Cl)cc2)CC1	n	-75	n	n	u	n
CCCOc1ccc(C(=O)N/N=C/c2ccc(-c3ccc(S(=O)(=O)Nc4ncccn4)cc3)o2)cc1	n	n	n	n	n	n
CCS(=O)(=O)N1CCc2cc(C(=O)N3CCN(c4cccc(C(F)(F)F)c4)CC3)ccc21	x	x	n	u	u	x
CC(=O)/C(N=Nc1ccc(-n2ccc(C(F)(F)F)n2)cc1)=C(\C)O	n	x	n	n	n	n
C/C(=N\NC(=O)c1ccccc1O)C1C(=O)c2ccccc2C1=O	n	n	n	x	x	n
COC(CNC(=O)c1ccc2c(c1)ncn2-c1ccc(C)cc1C)OC	n	n	n	n	n	n
CC(N=C1NS(=O)(=O)c2ccccc21)C(=O)NCCCc1ccccc1 (stereo not given)	n	n	n	u	n	n
CN(Cc1cccc(F)c1)C(=O)c1ccc(S(=O)(=O)N2CCCCCC2)cc1	n	-66	n	n	n	n
CCOC(=O)c1c(NC(=O)CSc2ncccn2)sc2c1CCN(Cc1ccccc1)C2	n	n	n	n	n	-81
CCc1cccc(C)c1NC(=S)NCC1CCN(c2ccc(OC)cc2)C1 (stereo not given)	n	-67.0	n	n	u	n
CC1SCC(NC(=O)c2ccccc2Cl)CS1 (stereo not given)	n	n	n	u	n	n
CCCCCN(C(=O)CCC(=O)OCc1cc(C)ccc1C)c1c(N)n(CCCC)c(=O)[nH]c1=O	n	-63.4	n	n	n	n
C/C(=N\Nc1nnc(C)c(=O)[nH]1)C(=O)O	n	n	n	n	n	-52
COc1ccc(NC(=O)CC2C(=O)N(Cc3ccco3)C(=S)N2C(C)C)cc1 (stereo not given)	n	n	n	n	n	n
NC(N)=N/N=C/c1ccc(Cl)c(Cl)c1	n	-97	n	n	u	n
COC(=O)c1ccc(C2C(C(C)=O)=C(O)C(=O)N2CCO)cc1 (stereo not given)	n	n	n	n	n	n
O=C(CCSCc1ccc(Cl)cc1)NCc1cccs1	n	n	n	u	n	n
COc1ccc(C(CCNCc2ccc(N(C)C)cc2)C(C)C)cc1 (stereo not given)	n	-100	n	u	x	n
O=C(CCN1C(=O)C2C3C=CC(C3)C2C1=O)N1CCN(c2ccccc2Cl)CC1 (stereo not given)	n	n	n	n	n	-80
